Of roughly 7,900 targets only a part is listed; those with a hit were picked by preference. About 0.6% of all pairs of compound and target were hits. A number with no mark means an inactive call.

The record followed here is the supplement of paper PMC10849652.

Chain of UniProt P35270 (P35270 whole entry, looked up): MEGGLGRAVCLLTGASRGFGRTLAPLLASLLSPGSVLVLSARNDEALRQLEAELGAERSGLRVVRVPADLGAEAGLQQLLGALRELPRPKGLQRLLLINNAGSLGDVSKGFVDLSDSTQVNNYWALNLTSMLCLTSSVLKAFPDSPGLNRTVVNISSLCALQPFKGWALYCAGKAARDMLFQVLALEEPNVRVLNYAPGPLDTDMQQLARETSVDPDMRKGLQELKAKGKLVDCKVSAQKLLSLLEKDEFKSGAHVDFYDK
Chain of UniProt Q6P1M0 (Q6P1M0 whole entry, looked up): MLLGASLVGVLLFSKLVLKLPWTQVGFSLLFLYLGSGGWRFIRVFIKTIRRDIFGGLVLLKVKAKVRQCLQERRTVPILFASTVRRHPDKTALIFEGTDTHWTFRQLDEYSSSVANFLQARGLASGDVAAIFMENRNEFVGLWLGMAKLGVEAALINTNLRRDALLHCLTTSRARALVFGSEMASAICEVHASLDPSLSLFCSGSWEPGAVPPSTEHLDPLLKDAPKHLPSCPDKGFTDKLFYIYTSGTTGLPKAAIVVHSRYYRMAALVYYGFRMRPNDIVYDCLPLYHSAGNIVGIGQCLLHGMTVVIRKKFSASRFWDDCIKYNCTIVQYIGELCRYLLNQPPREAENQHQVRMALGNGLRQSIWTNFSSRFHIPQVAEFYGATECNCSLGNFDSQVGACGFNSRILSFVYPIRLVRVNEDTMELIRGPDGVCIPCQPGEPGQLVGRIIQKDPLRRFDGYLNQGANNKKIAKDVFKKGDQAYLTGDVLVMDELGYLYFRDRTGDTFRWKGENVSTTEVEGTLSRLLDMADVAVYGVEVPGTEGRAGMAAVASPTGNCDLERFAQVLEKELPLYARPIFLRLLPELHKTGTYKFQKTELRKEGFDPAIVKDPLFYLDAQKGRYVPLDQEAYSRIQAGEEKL
Chain of UniProt Q6XR72 (Q6XR72 whole entry, looked up): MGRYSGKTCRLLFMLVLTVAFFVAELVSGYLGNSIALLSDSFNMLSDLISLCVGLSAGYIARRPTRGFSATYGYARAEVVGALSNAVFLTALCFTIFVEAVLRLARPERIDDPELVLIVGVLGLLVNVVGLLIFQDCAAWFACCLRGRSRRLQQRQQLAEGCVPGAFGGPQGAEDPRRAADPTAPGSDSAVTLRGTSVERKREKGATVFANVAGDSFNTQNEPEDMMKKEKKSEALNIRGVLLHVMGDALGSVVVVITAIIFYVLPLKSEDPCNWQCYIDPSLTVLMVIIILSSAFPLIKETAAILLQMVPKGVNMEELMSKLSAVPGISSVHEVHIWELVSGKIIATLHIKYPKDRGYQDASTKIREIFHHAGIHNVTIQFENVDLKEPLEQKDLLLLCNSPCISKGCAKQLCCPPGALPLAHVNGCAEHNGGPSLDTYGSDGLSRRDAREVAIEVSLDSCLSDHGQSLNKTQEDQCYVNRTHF
Chain of UniProt Q9NUY8 (Q9NUY8 whole entry, looked up): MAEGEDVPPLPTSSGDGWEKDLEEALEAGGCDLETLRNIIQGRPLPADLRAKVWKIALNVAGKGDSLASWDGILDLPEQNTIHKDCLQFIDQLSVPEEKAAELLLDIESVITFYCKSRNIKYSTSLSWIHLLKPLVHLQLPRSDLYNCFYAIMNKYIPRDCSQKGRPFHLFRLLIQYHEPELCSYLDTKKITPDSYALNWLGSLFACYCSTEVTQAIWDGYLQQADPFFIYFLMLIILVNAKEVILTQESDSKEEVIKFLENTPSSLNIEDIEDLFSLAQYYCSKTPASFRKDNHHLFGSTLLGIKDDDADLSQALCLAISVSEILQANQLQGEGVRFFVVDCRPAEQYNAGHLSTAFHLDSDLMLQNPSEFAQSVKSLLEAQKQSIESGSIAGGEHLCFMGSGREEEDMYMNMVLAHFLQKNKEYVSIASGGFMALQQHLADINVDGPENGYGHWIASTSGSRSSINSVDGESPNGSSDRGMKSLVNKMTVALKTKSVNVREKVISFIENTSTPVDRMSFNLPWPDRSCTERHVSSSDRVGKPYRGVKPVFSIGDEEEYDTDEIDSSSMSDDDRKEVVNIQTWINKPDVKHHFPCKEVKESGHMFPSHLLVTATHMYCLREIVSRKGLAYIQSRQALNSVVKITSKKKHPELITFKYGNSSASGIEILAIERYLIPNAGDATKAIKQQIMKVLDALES
Chain of UniProt Q9Y5X1 (Q9Y5X1 whole entry, looked up): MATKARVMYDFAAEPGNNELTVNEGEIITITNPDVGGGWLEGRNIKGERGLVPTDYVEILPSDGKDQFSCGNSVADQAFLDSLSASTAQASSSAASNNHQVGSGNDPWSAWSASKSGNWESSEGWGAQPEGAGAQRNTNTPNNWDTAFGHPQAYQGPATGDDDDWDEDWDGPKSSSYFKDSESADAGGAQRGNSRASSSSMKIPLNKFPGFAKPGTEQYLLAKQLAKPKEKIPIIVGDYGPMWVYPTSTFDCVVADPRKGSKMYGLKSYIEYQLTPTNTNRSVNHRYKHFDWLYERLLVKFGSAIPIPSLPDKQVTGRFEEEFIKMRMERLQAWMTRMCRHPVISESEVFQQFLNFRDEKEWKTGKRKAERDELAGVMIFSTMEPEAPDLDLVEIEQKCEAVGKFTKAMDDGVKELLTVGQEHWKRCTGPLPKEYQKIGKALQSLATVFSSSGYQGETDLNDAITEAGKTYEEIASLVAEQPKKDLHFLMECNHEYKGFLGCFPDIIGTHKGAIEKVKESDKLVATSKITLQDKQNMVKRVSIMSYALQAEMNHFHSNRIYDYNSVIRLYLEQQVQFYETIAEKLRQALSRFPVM
Chain of UniProt Q9NYB0 (Q9NYB0 whole entry, looked up): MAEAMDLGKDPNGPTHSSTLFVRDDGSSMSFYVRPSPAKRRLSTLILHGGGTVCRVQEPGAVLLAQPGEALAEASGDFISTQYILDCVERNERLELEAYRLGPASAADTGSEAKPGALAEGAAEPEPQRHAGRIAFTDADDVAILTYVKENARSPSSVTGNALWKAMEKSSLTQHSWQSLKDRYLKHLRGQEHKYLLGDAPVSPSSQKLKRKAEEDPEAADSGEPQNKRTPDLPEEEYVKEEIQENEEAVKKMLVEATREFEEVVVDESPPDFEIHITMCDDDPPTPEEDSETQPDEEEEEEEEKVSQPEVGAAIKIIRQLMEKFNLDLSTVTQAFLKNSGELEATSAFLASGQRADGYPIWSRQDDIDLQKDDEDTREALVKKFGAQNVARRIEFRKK
Chain of UniProt O00506 (O00506 whole entry, looked up): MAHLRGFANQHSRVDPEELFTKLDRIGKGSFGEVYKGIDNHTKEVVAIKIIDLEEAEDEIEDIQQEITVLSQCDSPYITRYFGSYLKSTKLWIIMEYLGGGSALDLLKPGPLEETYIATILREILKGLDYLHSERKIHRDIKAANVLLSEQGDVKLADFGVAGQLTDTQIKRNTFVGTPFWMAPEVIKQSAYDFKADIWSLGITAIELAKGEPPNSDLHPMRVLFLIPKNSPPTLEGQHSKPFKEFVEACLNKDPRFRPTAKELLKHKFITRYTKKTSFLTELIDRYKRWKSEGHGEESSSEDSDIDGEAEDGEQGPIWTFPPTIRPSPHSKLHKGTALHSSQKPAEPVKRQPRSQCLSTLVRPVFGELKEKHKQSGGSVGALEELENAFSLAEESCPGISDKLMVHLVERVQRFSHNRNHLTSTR
Chain of UniProt P51692 (P51692 whole entry, looked up): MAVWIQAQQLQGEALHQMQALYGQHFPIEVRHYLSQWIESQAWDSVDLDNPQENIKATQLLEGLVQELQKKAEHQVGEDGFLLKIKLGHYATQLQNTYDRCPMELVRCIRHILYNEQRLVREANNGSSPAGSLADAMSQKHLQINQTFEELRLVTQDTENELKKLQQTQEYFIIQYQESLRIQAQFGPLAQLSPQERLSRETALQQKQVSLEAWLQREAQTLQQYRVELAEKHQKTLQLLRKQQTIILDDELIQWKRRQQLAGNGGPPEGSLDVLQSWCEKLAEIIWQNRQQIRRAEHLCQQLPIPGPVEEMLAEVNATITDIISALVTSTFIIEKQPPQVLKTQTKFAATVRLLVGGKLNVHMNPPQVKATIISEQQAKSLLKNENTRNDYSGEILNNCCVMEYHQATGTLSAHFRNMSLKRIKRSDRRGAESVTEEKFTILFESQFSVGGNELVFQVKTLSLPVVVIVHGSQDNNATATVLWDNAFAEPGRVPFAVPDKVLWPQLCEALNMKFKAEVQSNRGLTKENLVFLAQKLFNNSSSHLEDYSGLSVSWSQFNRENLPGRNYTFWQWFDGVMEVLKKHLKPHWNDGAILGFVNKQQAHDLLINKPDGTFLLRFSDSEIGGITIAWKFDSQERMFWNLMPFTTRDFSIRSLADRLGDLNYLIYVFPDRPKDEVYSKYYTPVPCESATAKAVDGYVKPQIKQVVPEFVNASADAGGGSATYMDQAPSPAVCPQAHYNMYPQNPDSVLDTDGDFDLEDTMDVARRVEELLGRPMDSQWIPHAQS
Chain of UniProt Q92844 (Q92844 whole entry, looked up): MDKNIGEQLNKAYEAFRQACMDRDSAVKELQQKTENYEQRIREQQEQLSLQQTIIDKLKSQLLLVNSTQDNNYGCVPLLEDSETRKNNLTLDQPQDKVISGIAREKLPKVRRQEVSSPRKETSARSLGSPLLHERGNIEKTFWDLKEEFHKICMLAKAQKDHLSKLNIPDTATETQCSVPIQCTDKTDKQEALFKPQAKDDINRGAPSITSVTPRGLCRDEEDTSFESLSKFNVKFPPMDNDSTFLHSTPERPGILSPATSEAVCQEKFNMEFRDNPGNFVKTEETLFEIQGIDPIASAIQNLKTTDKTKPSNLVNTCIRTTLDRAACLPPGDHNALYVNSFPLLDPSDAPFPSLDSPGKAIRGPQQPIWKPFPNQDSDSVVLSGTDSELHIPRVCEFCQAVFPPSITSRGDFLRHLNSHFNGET
Chain of UniProt Q15005 (Q15005 whole entry, looked up): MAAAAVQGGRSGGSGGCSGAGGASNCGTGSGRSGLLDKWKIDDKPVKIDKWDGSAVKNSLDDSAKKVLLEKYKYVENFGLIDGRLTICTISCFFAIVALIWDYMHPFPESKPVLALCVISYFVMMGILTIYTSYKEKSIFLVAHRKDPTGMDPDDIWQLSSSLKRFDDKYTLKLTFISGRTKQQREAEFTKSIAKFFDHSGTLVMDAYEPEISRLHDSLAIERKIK

Compound in the assay: C1=CC=C(C=C1)C2=NC(=C(N2)C3=CC=NC=C3)C4=CC(=C(C=C4)Cl)O
Kind of assay: log2 fold change, soluble protein after heating vs DMSO (PISA); higher = thermal stabilisation; K562 cells, 10 uM, 30 min; active = over 0.2 and 3.5 SD of the protein, either way, in both replicates (recomputed). Summed up:
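For each measurement, 10 μM compound was applied for 30 min to K562 cells at 2×10^6 cells/mL. Aliquots were heated for 3 min across 48°C-58°C, pooled, and extracted in PBS with 0.5% NP-40 at 4°C; the supernatant after 21,000xg for 90 min was soluble protein. This was quantified by TMTpro 16plex LC-MS/MS with channel sums equalised, and thermal stability was reported relative to control samples from duplicates, on a log2 fold-change scale.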
Regarding TIMM13 (UniProt Q9Y5L4), the log2 fold change was 0.063.

As for SLC25A38 (UniProt Q96DW6), the log2 fold change is 0.023.

Consider SMARCA5 (UniProt O60264), for which the log2 fold change is 0.052.

For TEX30 (UniProt Q5JUR7), the log2 fold change was -0.01.

As for SMG1 (UniProt Q96Q15), the log2 fold change was -0.088.

With SNRPD3 (UniProt P62318), the log2 fold change is -0.113.

With SUPT5H (UniProt O00267), the log2 fold change was 0.02.

Take SPAST (UniProt Q9UBP0): the log2 fold change was 0.007.

For the target TBCD (UniProt Q9BTW9), the log2 fold change is -0.025.

SMAP (UniProt O00193): the log2 fold change was -0.012.

For SPR (UniProt P35270), the log2 fold change is 0.732 (active).

Turning to TAOK3 (UniProt Q9H2K8), the log2 fold change was 0.018.

SP3 (UniProt Q02447): the log2 fold change is -0.053.

STOM (UniProt P27105): the log2 fold change is -0.188.

Turning to TJP1 (UniProt Q07157), the log2 fold change is 0.003.

Regarding SLC30A10 (UniProt Q6XR72), the log2 fold change is 0.025.

On to SPCS2 (UniProt Q15005), for which the log2 fold change is -0.004.

For TM9SF4 (UniProt Q92544), the log2 fold change is 0.008.

Turning to STAT5B (UniProt P51692), the log2 fold change was -0.007.

For SRSF10 (UniProt O75494), the log2 fold change was -0.148.

Regarding SNX12 isoform 1 (UniProt Q9UMY4), the log2 fold change was 0.039.

As to TBC1D15 isoform 3 (UniProt Q8TC07), the log2 fold change is 0.029.

With SYMPK (UniProt Q92797), the log2 fold change is 0.093.

On to TBC1D23 (UniProt Q9NUY8), for which the log2 fold change is -0.032.

For SMAP2 (UniProt Q8WU79), the log2 fold change is -0.015.

Consider SNX5 (UniProt Q9Y5X3), for which the log2 fold change is -0.05.

Consider SNX9 (UniProt Q9Y5X1), for which the log2 fold change was -0.006.

As for SRPRB (UniProt Q9Y5M8), the log2 fold change is 0.089.

For TANGO6 (UniProt Q9C0B7), the log2 fold change was 0.025.

Regarding TGFBRAP1 (UniProt Q8WUH2), the log2 fold change was 0.194.

Regarding TANK (UniProt Q92844), the log2 fold change was -0.024.

On to TBRG4 (UniProt Q969Z0), for which the log2 fold change is 0.056.

In the case of TERF2IP (UniProt Q9NYB0), the log2 fold change is -0.038.

With STK25 (UniProt O00506), the log2 fold change is -0.025.

In the case of SLC27A4 (UniProt Q6P1M0), the log2 fold change was 0.002.

For SMC5 (UniProt Q8IY18), the log2 fold change is -0.017.

As to SLC30A7 (UniProt Q8NEW0), the log2 fold change is 0.109.
